The nature of test [1]: Nuclear factor erythroid 2-related factor 2/antioxidant responsive element (Nrf2/ARE) small molecule agonists: qHTS cell viability counter screen in human keratinocytes (AID 1919968; active means well fitted curve in the direction sought with a large enough effect in the repeat runs; an effect the other way counts as inactive or inconclusive; further: nearly all actives have a fitted effect of over 55% in size; further: potency means the concentration at half of the fitted maximal effect). The essentials: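 KeratinoSens HaCaT cells, 1,500/well, preincubated 5 h, then exposed to compounds in DMSO for 23 h at 37 C/5% CO2. Viability read as CellTiter-Fluor fluorescence after 1 h, in the same wells as the ARE-luciferase read.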

Test [2] is described as follows: Nuclear factor erythroid 2-related factor 2/antioxidant responsive element (Nrf2/ARE) small molecule agonists: luciferase reporter gene qHTS assay in human keratinocytes (AID 1919969). Further: nearly all actives have a fitted effect of over 35% in size. Further: potency means the concentration at half of the fitted maximal effect. Background: Reporter assays use an easily measured gene product as a stand-in for the process of interest.
Test [3] addresses Gonadotropin-releasing hormone receptor (Homo sapiens) (UniProt P30968). Nature of the test: Human gonadotropin-releasing hormone receptor (GnRHR) small molecule agonists, calcium flux assay in GnRHR-HEK293 cells (AID 1920063). Further: nearly all actives have a fitted effect of over 35% in size. Further: potency means the concentration at half of the fitted maximal effect. The essentials: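 HEK293 cells stably expressing human GnRHR were dye-loaded for 1 h at 37 C. Compound was added in agonist mode and fluorescence (Ex/Em 480/540) recorded kinetically for 3 min. Fifteen concentrations, triplicates.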
A general note: A change in cytosolic calcium serves as a functional read-out for many receptors and channels.

Test [4] has as its target KiSS-1 receptor (Homo sapiens) (UniProt Q969F8). Put plainly: Human kisspeptin (KISS1R) small molecule agonists, calcium flux assay in KISS1R-HEK293 cells (AID 1920064; active means well fitted curve in the direction sought with a large enough effect in the repeat runs; an effect the other way counts as inactive or inconclusive). Summed up:
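HEK293 cells stably expressing human KISS1R were loaded with calcium dye for 1 h at 37 C, then given compound; fluorescence (Ex/Em 480/540) was read kinetically for 3 min. Fifteen concentrations, triplicate.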

Test [5] is described as follows: G protein-coupled receptor (GPCR) small molecule agonists, calcium flux assay: HEK293 wild type cell line counter screen (AID 1920065). The essentials: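 Wild-type HEK293 cells plated 18 h, loaded with calcium dye 1 h at 37 C, then compounds added in agonist mode (ATP as positive control). Kinetic fluorescence Ex/Em 480/540 recorded 3 min at 1 sec intervals; 15 concentrations, triplicate.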

Test [6] is described as follows: p53 small molecule agonists, cell-based qHTS assay with rat liver microsomes (AID 1963578). Summed up: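 Each plate received p53RE-bla cells, then compound, then rat liver microsomes and NADPH (both 0.5 mg/mL final). Plates were held 16 h at 37 C, and beta-lactamase activity was detected with LiveBLAzer over 2 h.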
On the technique in general: In qHTS, concentration-response curves come from the screen itself.

A short description of test [7]: p53 small molecule agonists, cell-based qHTS assay with human liver microsomes: qHTS cell viability counter screen (AID 1963579). Further: nearly all actives have a fitted effect of over 45% in size. Summed up: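 Tox21 library compounds, delivered from DMSO stocks, were tested on p53RE-bla cells together with 0.5 mg/mL human liver microsomes and 0.5 mg/mL NADPH (final) over 16 h at 37 C; CellTiter-Glo luminescence served as the cytotoxicity measure.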

Test [8] is described as follows: p53 small molecule agonists, cell-based qHTS assay with rat liver microsomes: qHTS cell viability counter screen (AID 1963580). Further: nearly all actives have a fitted effect of over 45% in size. Summed up:
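Intracellular ATP, by CellTiter-Glo luminescence, defines viability. HCT-116 p53RE-bla cells, 4,000 per well, were compound-treated in the presence of rat liver microsomes and NADPH for 16 h at 37 C.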

Test [9] in a line: p53 small molecule agonists, cell-based qHTS assay: qHTS cell viability counter screen (AID 1963581). Further: nearly all actives have a fitted effect of over 45% in size. The essentials: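 p53RE-bla HCT-116 cells, compounds added 5 h after plating and incubated 16 h at 37 C. Cytotoxicity measured in the same wells as intracellular ATP by CellTiter-Glo luminescence after 30 min at room temperature.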
A short description of test [10]: p53 small molecule agonists, cell-based qHTS assay (AID 1963582; active means well fitted activation curve with a large enough effect in the signal ratio in the repeat runs, not every such curve was filed as active; the % refers to the signal ratio). Summed up:
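p53RE-bla reporter cells, compounds added in DMSO after 5 h plating, incubated 16 h at 37 C. Beta-lactamase read via 2 h room-temperature LiveBLAzer B/G FRET substrate, fluorescence intensity.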

In test [11] the target is 5-hydroxytryptamine receptor 2A (Homo sapiens) (UniProt P28223). Put plainly: 5-hydroxytryptamine receptor 2A (HTR2A) small molecule antagonists, cell-based qHTS assay (AID 1963586). Further: nearly all actives have a fitted effect of over 45% in size. Further: potency means the concentration at half of the fitted maximal effect. The essentials:
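Antagonist-mode intracellular calcium assay: DOI (4 nM) added after 5 min compound pre-incubation at room temperature to dye-loaded HTR2A-CHO cells. Fluorescence followed for 3 min, sampled every second.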

The target is the same in test [12]. Nature of the test: 5-hydroxytryptamine receptor 2A (HTR2A) small molecule agonists, cell-based qHTS assay (AID 1963587). Further: nearly all actives have a fitted effect of over 30% in size. Further: potency means the concentration at half of the fitted maximal effect. The essentials: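 Kinetic calcium-flux fluorescence (2 min, 1 sec intervals) after compound addition in agonist mode. HTR2A-CHO cells were cultured 18 h, then dye-loaded 1 h at 37 C.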
The target in test [13] is Muscarinic acetylcholine receptor M1 (Homo sapiens) (UniProt P11229). Nature of the test: Cholinergic receptor muscarinic 1 (CHRM1) small molecule antagonists, cell-based qHTS assay (AID 1963588). Further: nearly all actives have a fitted effect of over 40% in size. Summed up:
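CHRM1-CHO calcium-flux assay, antagonist mode. Cells were seeded 18 h, dye-loaded 1 h at 37 C and given compound for 5 min at RT, then acetylcholine was added at 50nM. FDSS fluorescence was read 3 min; 15 concentrations, three runs.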

Test [14] shares this target. Nature of the test: Cholinergic receptor muscarinic 1 (CHRM1) small molecule agonists, cell-based qHTS assay (AID 1963589). Further: nearly all actives have a fitted effect of over 35% in size. Further: potency means the concentration at half of the fitted maximal effect. The essentials: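 CHO cells stably expressing human CHRM1 were loaded with calcium dye for 1 h at 37 C, then compound was added in agonist mode. Intracellular calcium fluorescence was followed kinetically at 1 s intervals. Fifteen concentrations were tested in three independent runs.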

Test [15] can be described thus: cAMP Responsive Elements (CRE) small molecule agonists, cell-based qHTS assay (AID 1963590). Summed up:
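CRE-bla HEK 293T cells, 2,000/well in DMEM with 10% dialyzed FBS and 25 mM HEPES, pre-incubated 18 h at 37 C, then exposed to compound 3 h at 37 C. Beta-lactamase reporter read with LiveBLAzer B/G FRET substrate after 2 h at room temperature.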

The nature of test [16]: cAMP Responsive Elements (CRE) small molecule antagonists, cell-based qHTS assay (AID 1963591; active means well fitted inhibition curve with a large enough effect in the signal ratio in the repeat runs, not every such curve was filed as active; the % refers to the signal ratio). Summed up: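 CRE-bla HEK293T cells plated 18 h, then given compound plus NKH477 at 0.25 uM final for 3 h at 37C. Beta-lactamase reporter read with LiveBLAzer B/G FRET substrate after 2 h at room temperature.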
Test [17] concerns the target Beta-2 adrenergic receptor (Homo sapiens) (UniProt P07550). Put plainly: Adrenergic beta2 receptor (ADRB2) small molecule antagonists, cell-based qHTS assay (AID 1963592). Further: series mostly up to about 92 µM; nearly all actives have a fitted effect of over 50% in size. The essentials: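 Cells (CHO, stable ADRB2 overexpression) incubated 18-20hr at 37C; compounds added from DMSO; agonist mix (1nM isoproterenol, 100uM IBMX, 25uM Ro-20-1724) added; 0.5hr RT; d2-cAMP and anti-cAMP-cryptate added; 1hr RT; 665/615 nm read.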

The target is the same in test [18]. Nature of the test: Adrenergic beta2 receptor (ADRB2) small molecule agonists, cell-based qHTS assay (AID 1963593). Further: potency means the concentration at half of the fitted maximal effect.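 On activation: CHO cells stably overexpressing human ADRB2.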 Summed up: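 CHO cells stably over-expressing ADRB2 were plated overnight at 37C, then dosed with compounds plus a stimulation mix containing 100uM IBMX and 25uM Ro-20-1724 for 0.5hr at room temperature. cAMP was measured by HTRF competition, 1hr.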

Test [19] deals with D(2) dopamine receptor (Homo sapiens) (UniProt P14416). Put plainly: Dopamine D2 receptor (DRD2) small molecule agonists, cell-based qHTS assay (AID 1963594). Further: nearly all actives have a fitted effect of over 35% in size. The essentials:
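cAMP accumulation in DRD2-HEK293 cells measured by HTRF after 1 h detection; compounds added 10 min before NKH477 (200nM […]) forskolin-analogue stimulation, 30 min at room temperature, with Ro20-1724 present at 0.1 mM final.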

Test [20] shares this target. Nature of the test: Dopamine D2 receptor (DRD2) small molecule antagonists, cell-based qHTS assay (AID 1963595; active means well fitted inhibition curve with a large enough effect in the signal ratio in the repeat runs, with a control signal flat; the % refers to the signal ratio). The essentials: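 HEK293 cells stably expressing DRD2 were preincubated with 0.1 mM Ro20-1724, then with compound for 10 min at room temperature. Cells were stimulated with 200 nM NKH477 plus 12 nM quinpirole for 30 min, and cAMP was read by HTRF.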

Values joined by “and” are separate entries in the source; they are usually repeats but may differ in a detail not shown here. Identical values can stand only once. Records with an inconclusive call do not appear. Active and inactive are the calls of the source. Unless noted, the call rests on the fitted dose curve.

Chain of KiSS-1 receptor (Homo sapiens) (Q969F8 whole entry, looked up): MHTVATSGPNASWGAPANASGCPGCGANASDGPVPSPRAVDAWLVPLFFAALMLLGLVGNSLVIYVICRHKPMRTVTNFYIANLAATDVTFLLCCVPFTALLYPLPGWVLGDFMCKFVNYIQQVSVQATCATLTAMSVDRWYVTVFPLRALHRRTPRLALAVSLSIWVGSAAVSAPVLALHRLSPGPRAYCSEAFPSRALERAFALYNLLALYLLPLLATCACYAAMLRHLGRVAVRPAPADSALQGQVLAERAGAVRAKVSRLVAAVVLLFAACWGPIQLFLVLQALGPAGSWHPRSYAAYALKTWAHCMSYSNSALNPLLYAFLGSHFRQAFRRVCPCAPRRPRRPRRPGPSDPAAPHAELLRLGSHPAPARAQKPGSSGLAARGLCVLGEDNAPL
Chain of Muscarinic acetylcholine receptor M1 (Homo sapiens) (P11229 whole entry, looked up): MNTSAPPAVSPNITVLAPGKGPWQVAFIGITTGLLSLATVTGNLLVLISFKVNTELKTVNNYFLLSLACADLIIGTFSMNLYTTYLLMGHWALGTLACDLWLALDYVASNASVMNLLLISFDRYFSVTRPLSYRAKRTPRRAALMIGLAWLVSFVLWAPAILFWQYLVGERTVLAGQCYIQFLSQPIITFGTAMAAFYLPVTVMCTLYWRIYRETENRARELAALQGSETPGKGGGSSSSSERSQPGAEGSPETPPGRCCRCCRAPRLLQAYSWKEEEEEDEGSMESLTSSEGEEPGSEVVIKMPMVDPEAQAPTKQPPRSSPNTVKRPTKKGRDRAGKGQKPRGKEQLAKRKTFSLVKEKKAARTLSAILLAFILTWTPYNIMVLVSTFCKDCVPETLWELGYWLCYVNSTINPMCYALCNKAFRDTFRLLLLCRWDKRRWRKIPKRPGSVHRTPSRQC
Chain of D(2) dopamine receptor (Homo sapiens) (P14416 whole entry, looked up): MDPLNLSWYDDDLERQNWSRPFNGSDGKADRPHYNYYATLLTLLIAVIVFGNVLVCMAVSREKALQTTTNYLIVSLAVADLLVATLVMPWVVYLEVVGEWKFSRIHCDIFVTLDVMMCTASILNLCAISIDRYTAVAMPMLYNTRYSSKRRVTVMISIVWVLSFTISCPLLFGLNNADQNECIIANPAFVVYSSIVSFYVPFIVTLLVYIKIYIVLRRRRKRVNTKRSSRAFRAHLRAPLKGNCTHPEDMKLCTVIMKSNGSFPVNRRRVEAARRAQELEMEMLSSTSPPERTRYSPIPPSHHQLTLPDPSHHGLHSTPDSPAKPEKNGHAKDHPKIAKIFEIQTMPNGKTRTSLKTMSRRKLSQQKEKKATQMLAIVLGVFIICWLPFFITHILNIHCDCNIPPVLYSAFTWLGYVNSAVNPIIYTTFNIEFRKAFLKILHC
Chain of Gonadotropin-releasing hormone receptor (Homo sapiens) (P30968 whole entry, looked up): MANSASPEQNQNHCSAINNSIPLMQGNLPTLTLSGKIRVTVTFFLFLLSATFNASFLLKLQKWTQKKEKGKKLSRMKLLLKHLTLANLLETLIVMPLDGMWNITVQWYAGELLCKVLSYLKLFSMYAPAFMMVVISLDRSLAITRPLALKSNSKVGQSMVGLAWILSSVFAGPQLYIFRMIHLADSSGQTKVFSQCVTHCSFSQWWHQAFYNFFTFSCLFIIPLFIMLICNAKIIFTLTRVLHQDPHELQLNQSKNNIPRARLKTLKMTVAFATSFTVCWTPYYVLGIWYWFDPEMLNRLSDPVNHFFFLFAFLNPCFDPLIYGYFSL
Chain of 5-hydroxytryptamine receptor 2A (Homo sapiens) (P28223 whole entry, looked up): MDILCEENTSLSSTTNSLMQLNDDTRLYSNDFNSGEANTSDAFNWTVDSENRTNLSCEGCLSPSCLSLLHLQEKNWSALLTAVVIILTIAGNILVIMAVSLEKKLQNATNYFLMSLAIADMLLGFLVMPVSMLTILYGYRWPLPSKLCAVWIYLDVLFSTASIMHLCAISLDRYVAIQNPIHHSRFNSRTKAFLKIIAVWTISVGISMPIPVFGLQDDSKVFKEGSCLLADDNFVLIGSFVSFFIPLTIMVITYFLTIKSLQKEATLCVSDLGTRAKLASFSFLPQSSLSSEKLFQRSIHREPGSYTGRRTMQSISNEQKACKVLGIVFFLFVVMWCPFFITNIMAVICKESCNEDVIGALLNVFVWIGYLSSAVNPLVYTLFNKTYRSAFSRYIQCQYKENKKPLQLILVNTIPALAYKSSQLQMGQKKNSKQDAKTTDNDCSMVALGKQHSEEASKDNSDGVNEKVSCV
Chain of Beta-2 adrenergic receptor (Homo sapiens) (P07550 whole entry, looked up): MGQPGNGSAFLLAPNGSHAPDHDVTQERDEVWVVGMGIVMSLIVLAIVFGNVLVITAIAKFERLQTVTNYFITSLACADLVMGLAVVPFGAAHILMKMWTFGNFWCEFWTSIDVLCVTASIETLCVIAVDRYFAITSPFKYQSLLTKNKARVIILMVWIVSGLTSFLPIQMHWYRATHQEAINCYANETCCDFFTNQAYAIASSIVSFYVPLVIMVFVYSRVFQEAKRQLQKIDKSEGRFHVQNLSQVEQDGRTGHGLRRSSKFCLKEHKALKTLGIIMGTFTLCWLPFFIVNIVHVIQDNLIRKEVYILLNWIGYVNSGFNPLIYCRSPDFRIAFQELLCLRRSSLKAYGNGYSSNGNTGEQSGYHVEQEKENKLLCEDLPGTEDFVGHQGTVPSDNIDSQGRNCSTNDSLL

Regarding `O=P(O)(O)CCCl`, the Potency result in [1], in [2], in test [3], in test [4], in [5] and in [6] was “inactive” throughout. In addition, the Potency result in test [7], in test [8], in [9], in test [10], in test [11] and in [12] was “inactive” in each case. In addition, the Potency result in test [13], in [14], in test [15], in test [16], in test [17] and in test [18] was “inactive” in each case. The Potency result in test [19] and in [20] was “inactive” in each case.
`N#Cc1ccc(Cl)cc1`: the Potency entry in [1], in test [2], in test [3], in test [4], in [5] and in [6] was “inactive” in each case. Moreover, the Potency result in test [7], in [8], in test [9], in test [10], in test [11] and in test [13] was “inactive” throughout. Also, the Potency result in test [14], in [15], in [16], in [17], in test [18] and in [19] was “inactive” in each case. Moreover, in [20], the Potency result is “inactive”.
Turning to `c1ccc(N2CCNCC2)cc1`, the Potency result in test [1], in test [2], in test [3], in [4], in test [5] and in [6] was “inactive” each time. Besides, the Potency result in [7], in test [8], in test [9], in [13], in test [14] and in test [15] was “inactive” in each case. Also, the Potency entry in test [16], in [17], in test [18], in test [19] and in test [20] was “inactive” throughout. For the same compound, the Potency was 0.818 µM (active) in test [11] and 601 nM (active) in [12].
For `O=C1c2ccccc2C(=O)N1SC(Cl)(Cl)Cl`, the Potency in [1] was 24 µM (active); in test [2], 15.1 µM (active) and 7.7 µM (active); in test [3], 38.9 µM (active); in [12] it was 54.2 µM (active) and 43.6 µM (active); in test [14], 49 µM (active); in test [18] it was 21.7 µM (active). The Potency entry in test [4], in test [5], in test [6], in test [7], in [9] and in [13] was “inactive” in each case. The Potency entry in [15], in test [17], in [19] and in test [20] was “inactive” each time.
In the case of `C[C@]12CCC(=O)C=C1CC[C@@H]1[C@@H]2CC[C@]2(C)C(=O)CC[C@@H]12`, the Potency entry in test [1], in test [2], in [3], in test [4], in [5] and in [6] was “inactive” each time. Besides, the Potency result in test [7], in test [8], in test [9], in test [10], in test [11] and in test [12] was “inactive” in each case. Also, the Potency result in [13], in test [14], in test [17], in [18] and in [19] was “inactive” throughout.
On to `CCCCC1C(=O)NC(=O)N(C2CCCCC2)C1=O` (centres undefined), for which the Potency result in test [1], in test [2], in test [3], in test [4], in test [5] and in test [6] was “inactive” each time. The Potency result in test [7], in test [8], in test [9], in test [10], in [11] and in test [12] was “inactive” throughout. Further, the Potency entry in test [13], in [14], in [15], in [16], in [17] and in [19] was “inactive” each time. Besides, in [20], the Potency result is “inactive”.
Consider `COP(=O)(O)OC`, for which the Potency result in [1], in test [2], in test [3], in test [4], in [5] and in test [6] was “inactive” in each case. Also, the Potency entry in test [7], in test [8], in test [9], in test [11], in [12] and in test [13] was “inactive” throughout. Besides, the Potency entry in [14], in test [15], in test [16], in test [17], in test [18] and in test [19] was “inactive” in each case. Further, the Potency result in test [20] was “inactive”.

For the origin of these results see PubChem BioAssay (Tox21).
